# High-throughput results as filed in PubChem BioAssay.
# This is a sample that favours compounds with a hit; in the whole collection about 1.2% have one here.
# gsp agonist = agonists of gsp mutant (McCune-Albright syndrome); gsp mutant cells, cAMP HTRF, 30 min; AID 624287; Potency, µM (top dose mostly 76.9 µM), for the others: top-dose activation (cAMP increase), most hits filed as activators; 340,000 compounds, 0.13% hits; active means well fitted activation curve with a large enough effect; inconclusive means small, poorly fitted or top-dose-only effect, or another doubt; inactive means no such curve, though single readings can be large or run the other way; cell line not stated here;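 further: phosphodiesterase inhibitor Ro 20-1724 added with compounds to block cAMP breakdown; potency means the concentration at half of the fitted maximal effect; nearly all actives have a fitted effect of over 60% in size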
#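 Cells in DMEM/10% FBS with G418 were pretreated with compounds in DMSO plus […] (300 uM stock) for 30 min at 37C. cAMP was measured by HTRF (cAMP-d2 plus anti-cAMP antibody-K) after 30 min at room temperature.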
# gsp antagonist = antagonists of gsp mutant (McCune-Albright syndrome); gsp-mutant cells, cAMP HTRF, 30 min; Potency, µM (highest dose often 76.9 µM), for inactives: at the top dose activity change, negative = inhibition, usual class: inhibitors; 340,000 compounds, 0.4% hits; AID 624288; calls by dose curve; cell line not stated here;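 further: intracellular cAMP measured with PDE inhibitor Ro 20-1724 present during compound exposure; potency means the concentration at half of the fitted maximal effect; on the % scale 0 is the no-effect control and ±100 the full control effect; nearly all actives have a fitted effect of over 65% in size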
#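 Cells, 2000/well, grown 16–24 h in DMEM 10% FBS with 0.5 mg/ml G418, then compounds plus […] (300 uM addition stock), 30 min at 37C. cAMP read by HTRF (cAMP-d2 and anti-cAMP antibody-K in lysis buffer) after 30 min RT.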
# pAkt inh = blocks phosphorylation of Akt; activity change, % for hits at 50 µM; AID 651550; Neuro2A IGF-stimulated pAkt S473 HTRF, 20 min; hits give low values; 360,000 compounds, 0.32% hits; in the data active means activity change below about -80%; inconclusive means mostly about -51% to -80%; further: on the % scale 0 is the no-effect control and ±100 the full control effect
#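 Neuro2A cells (4,500/well, DMEM with 0.5% FBS) were treated with compound at a single 50 µM final concentration, stimulated with 6 nM IGF for 20 min at 37 °C, and lysed. Phospho-Akt Ser473 was read by HTRF as 665/615 ratio ×10^4.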
# RXFP1 antagonist = antagonists of human relaxin receptor RXFP1 | HEK293-RXFP1, relaxin-stimulated cAMP HTRF, 30 min; hits give low values | 350,000 compounds, 0.59% hits | activity change, negative = inhibition, % at 57.5 µM | Q9HBX9;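 active means activity change of -60% or lower, but not beyond a set lower limit; inconclusive means change between -60% and -40%, or beyond the set limit; inactive means change above -40%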; further: on the % scale 0 is the no-effect control and ±100 the full control effect
# Target sequence (Q9HBX9 whole entry, looked up): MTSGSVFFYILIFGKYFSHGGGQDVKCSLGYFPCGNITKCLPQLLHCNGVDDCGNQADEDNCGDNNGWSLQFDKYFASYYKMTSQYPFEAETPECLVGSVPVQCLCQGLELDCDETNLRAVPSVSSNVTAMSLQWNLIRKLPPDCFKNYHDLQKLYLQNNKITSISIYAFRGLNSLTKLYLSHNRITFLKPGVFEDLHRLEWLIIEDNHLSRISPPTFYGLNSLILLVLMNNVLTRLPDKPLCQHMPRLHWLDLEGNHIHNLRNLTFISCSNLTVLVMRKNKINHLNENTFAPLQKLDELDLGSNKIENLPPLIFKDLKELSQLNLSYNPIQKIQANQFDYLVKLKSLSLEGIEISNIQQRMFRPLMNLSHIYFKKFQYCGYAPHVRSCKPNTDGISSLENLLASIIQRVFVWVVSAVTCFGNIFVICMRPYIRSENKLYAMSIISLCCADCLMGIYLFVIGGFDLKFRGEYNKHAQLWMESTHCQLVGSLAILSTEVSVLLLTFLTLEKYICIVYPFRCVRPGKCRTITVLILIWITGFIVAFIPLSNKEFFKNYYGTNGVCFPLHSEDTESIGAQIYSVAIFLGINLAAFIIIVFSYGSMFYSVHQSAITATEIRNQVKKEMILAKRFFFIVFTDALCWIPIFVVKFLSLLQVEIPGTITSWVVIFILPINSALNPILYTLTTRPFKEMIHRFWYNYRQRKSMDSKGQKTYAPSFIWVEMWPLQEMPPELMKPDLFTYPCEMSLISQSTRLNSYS
# RXFP1 ag = activates the human relaxin receptor RXFP1; AID 2676; HEK293T-RXFP1 cAMP TR-FRET, 30 min; response scale: percent of porcine relaxin response, buffer zero; Potency, µM (series often up to 57.5 µM), for inactives: top-dose activation, most hits filed as activators; 370,000 compounds, 0.3% hits; active means well fitted activation curve with a large enough effect; inconclusive means small, poorly fitted or top-dose-only effect; further: potency means the concentration at half of the fitted maximal effect; on the % scale 0 is the no-effect control and ±100 the full control effect; nearly all actives have a fitted effect of over 60% in size
#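 HEK293T cells stably expressing RXFP1 were pretreated with the PDE4 inhibitor Ro 20174, exposed to compounds for 30 min at 37C, lysed, and cAMP was read by TR-FRET. Data normalized to buffer (basal) and 29 nM porcine relaxin (100%).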
# Numbers without * were called inactive; i = inactive; ? = inconclusive; / = no result shown; [ ] = remark or other dose.
SMILES,gsp agonist,gsp antagonist,pAkt inh,RXFP1 antagonist,RXFP1 ag
Cc1ccc(C(C(=O)NC2CCCC2)N(Cc2cccnc2)C(=O)c2snc(C(N)=O)c2N)o1 (configuration not stated),?,1%,-119%*,-2,1%
CSc1ccccc1NC(=O)C(=O)c1c[nH]c2ccccc12,0%[15.4 µM],-28%,i,-60*,1%
CC1(C)SC2C(NC(=O)C(c3ccccc3)S(=O)(=O)O)C(=O)N2C1C(=O)O (configuration not stated),/,/,/,-10,/
CCOc1c(/C=C(\C#N)C(N)=O)c2ccccc2n1CC,16%,-2%,i,8,2%
CCC1(C)CC(=O)N(c2ccc(C(=O)O)c(O)c2)C1=O (configuration not stated),7%,-8%,-114%*,-1,2%
O=C(NNC(=O)c1ccccc1F)c1ccc(-c2ccc(Cl)cc2)o1,-4%[15.4 µM],-6%,i,-87*,0%
Cc1cc(N2CCOCC2)nc2ccc(NC(=O)CCC(=O)N3CCN(c4cccc(C(F)(F)F)c4)CC3)cc12,3%,40µM*,i,-12,0%
COc1ccc([N+](=O)[O-])cc1NC(=O)COC(=O)Cc1cc(OC)c(OC)c(OC)c1,7%,50µM*,i,2,1%
CCOc1ccc(C(=O)N(Cc2ccc(C(C)C)cc2)Cc2ccco2)cc1,/,/,/,-79*,3%
Cc1ccc(-n2c3c(cc(-c4nc(-c5ccc(Cl)cc5)cs4)c2=O)C(=O)CC(C)(C)C3)cc1C,/,/,/,6,0%
COc1ccc(Br)cc1CNC(=O)c1cc(=O)[nH]c2ccc(S(=O)(=O)N3CCCCC3C)cc12 (configuration not stated),/,/,/,?,3%
O=C(Nc1c(C(=O)N2CCN(c3ccccc3F)CC2)oc2ccccc12)c1cccc(F)c1,/,/,/,-9,-1%
CCOC(=O)[C@@](C)(N)Cc1ccc(O)c(O)c1,/,/,/,13,/
COc1ccc2c(C)cc(SCC(=O)NC3CCCC3)nc2c1,11µM*,14%,i,13,/
O=C(O)CCC(NC(=O)OCc1ccccc1)C(=O)O (configuration not stated),-4%,-4%,i,15,2%
CCOC(=O)COc1cc(OCC(=O)OCC)c2c3c(c(=O)oc2c1)CCCC3,11µM*,?,i,16,-2%
CCCCC(=O)Nc1nnc(C)s1,15%,-1%,i,-5,2%
CC(=O)N1CCc2cc(Br)cc(S(=O)(=O)CCC(=O)N3CCN(c4ccc(F)cc4)CC3)c21,/,/,/,/,-1%
Cc1nc(SCC(=O)NC(C)c2ccccc2)c2oc3ccccc3c2n1 (configuration not stated),5%,2%,i,-1,6%
Cc1cc(C)cc(NC(=O)c2sc3nc(-c4ccccc4)cn3c2C)c1,/,/,/,2,7%
CC1CN(C(=O)CCN2C(=O)c3ccccc3C2=O)CC(C)O1 (configuration not stated),-28%,8%,-117%*,1,0%
Cc1ccc(Cl)c(OCC(O)CNC(C)(C)C)c1 (configuration not stated),/,/,/,-4,/
CN1Cc2cc(C(=O)N3CCC(C4CCNCC4)CC3)ccc2N[C@@H](CC(=O)O)C1=O,/,/,/,-13,/
Cc1ccc(C)c(NC(=O)c2cnc3sc(N4CCOCC4)nn3c2=O)c1,/,/,/,-19,9%
COc1ccc(N2CCN(C(CNS(=O)(=O)c3c(C)cc(C)cc3C)c3ccco3)CC2)cc1 (configuration not stated),/,/,/,-22,0%
SMILES,gsp agonist,gsp antagonist,pAkt inh,RXFP1 antagonist,RXFP1 ag
O=C(CSc1nnc(CNC(=O)c2c(F)cccc2Cl)o1)NCc1ccc2c(c1)OCO2,-11%,6%,-107%*,2,0%
O=S(=O)(Nc1ccccn1)c1ccc(-n2cccn2)cc1,?,2%,/,-108*,-3%
Cc1ccc(C(=O)NCC2CCCN2S(=O)(=O)c2cccs2)cc1C (configuration not stated),18%,-2%,i,-1,0%
Brc1ccc(N/N=C(/N=Nc2nn[nH]n2)c2ccccc2)cc1,-1%,22µM*,i,-1,2%
COc1ccc2oc(=O)c(-c3csc(-c4ccc(Br)cc4)n3)cc2c1,/,/,/,3,10%
CSc1nnc2c3ccccc3n(CCc3ccccc3)c2n1,?,?,i,7,1%
CCCCc1ccc(NC(=O)CSc2nc(=O)n(CCN(C)C)c3c2CCC3)cc1,16%[15.4 µM],-8%,i,-85*,0%
COc1ccc(NC(=O)C2=CC(c3ccc(C)cc3)=NS(=O)(=O)N2C)cc1OC,-33%,-25%,i,13,3%
Clc1ccccc1Sc1cnc2ccccc2n1,?,28%,-91%*,6,29%
COc1ccccc1CNC(=O)CSCc1cnn(-c2ccccc2)c1-n1cccc1,23%,-21%,i,-8,1%
Cc1onc(-c2ccccc2Cl)c1C(=O)Oc1ccc(Cl)cc1Cl,/,/,/,-78*,0%
O=C(c1ccc(Oc2ccccc2)cc1)C1CCCN(C(=O)c2cnccn2)C1 (configuration not stated),2%[15.4 µM],-16%,i,-13,-1%
CO[C@@]1(NC(=O)CSC(F)F)C(=O)N2C(C(=O)O)=C(CSc3nnnn3CCO)CO[C@@H]21,/,/,/,16,/
COC(=O)c1ccc(/C=C2/SC(=S)N(CCC(=O)N3CCOCC3)C2=O)cc1,-26%,50µM*,i,-17,3%
Cn1c([N+](=O)[O-])cnc1N1CCN(c2nncs2)C1=O,10µM*,5%,i,13,16µM*
COc1cccc2c1ncc1c(-c3ccc(C)cc3)nn(-c3ccc(F)cc3)c12,/,/,/,-2,-2%
O=C(C1CC1)N1CCc2cc(Br)cc(S(=O)(=O)Nc3ccc(C(F)(F)F)cc3)c21,/,/,/,/,-1%
Cc1cccc(N2CCN(C(=O)C3CCCN(S(=O)(=O)c4ccc5c(c4)oc(=O)n5C)C3)CC2)c1C (configuration not stated),/,/,/,/,1%
CSc1nnc(NC(=O)c2nc(S(=O)(=O)Cc3ccccc3F)ncc2Cl)s1,-16%[15.4 µM],35µM*,i,-40,-2%
Cn1c(=O)c2c(nc(SCCN3CCOCC3)n2C)n(C)c1=O,8.9µM*,3%,i,4,?
CSc1nnc(NC(=O)c2nc(S(=O)(=O)Cc3cccc(C)c3)ncc2Cl)s1,-9%[15.4 µM],40µM*,i,-73*,2%
O=C1/C(=C/c2ccncc2)Oc2cc(OS(=O)(=O)c3ccccc3)ccc21,-1%,-9%,i,-82*,0%
CC(C)CN(C(=O)COC(=O)c1ccc2c(c1)NC(=O)CS2)C1CCS(=O)(=O)C1 (configuration not stated),5%,2%,i,-2,3%
CCCSc1nnc2c(n1)OC(c1sccc1C)Nc1ccccc1-2 (configuration not stated),/,/,/,-1,4%
Cc1ccc(S(=O)(=O)NC(=O)NCc2ccc3c(c2)OCO3)cc1,-14%,-12%,-111%*,5,1%
O=C1CC(c2c[nH]c3ccccc23)C(=O)N1c1ccccc1 (configuration not stated),-1%,-3%,i,4,0%
Cn1c(SCC(=O)NCc2ccc3c(c2)OCO3)nnc1-c1cc2ccccc2cc1O,?,40µM*,/,-10,1%
